KLK7 zymogen act: activates the human kallikrein-7 zymogen | P49862 | purified proKLK7, EDANS-DABCYL substrate fluorescence; 100% is mature enzyme control, 0% vehicle | activation, % at 7 µM | 370,000 tested, 0.9% active | AID 652039;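 active = activation above the mean of all tested compounds plus 3 SD, computed per campaign excluding outliers beyond control limits, cut at about 13% in these data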
ADAM10 inh: inhibitors of human ADAM10. O14672. recombinant ADAM10, EDANS/DABCYL FRET peptide cleavage, 3 h. inhibition, % at 7 µM. 370,000 tested, 0.62% active. AID 720582;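 active = inhibition above a per-campaign cutoff equal to the mean of compounds falling between control-based bounds plus 3 SD, cut at about 20% in these data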;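 also: 0% = DMSO wells while the 100% control is not disclosed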
Target sequence (O14672 214-748 limits assumed): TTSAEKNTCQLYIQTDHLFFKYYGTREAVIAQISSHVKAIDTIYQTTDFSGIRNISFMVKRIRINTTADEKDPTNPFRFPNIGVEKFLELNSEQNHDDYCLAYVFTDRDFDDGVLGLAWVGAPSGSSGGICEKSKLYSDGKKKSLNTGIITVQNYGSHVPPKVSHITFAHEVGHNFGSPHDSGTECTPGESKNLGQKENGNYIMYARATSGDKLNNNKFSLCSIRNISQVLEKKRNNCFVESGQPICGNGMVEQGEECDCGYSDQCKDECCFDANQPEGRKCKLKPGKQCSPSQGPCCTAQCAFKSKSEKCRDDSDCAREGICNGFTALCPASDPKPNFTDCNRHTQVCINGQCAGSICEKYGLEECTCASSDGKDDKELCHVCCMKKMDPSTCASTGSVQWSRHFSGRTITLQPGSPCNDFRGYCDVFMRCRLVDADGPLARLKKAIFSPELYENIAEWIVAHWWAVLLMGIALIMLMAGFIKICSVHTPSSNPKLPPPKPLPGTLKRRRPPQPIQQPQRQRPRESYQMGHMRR
V-ATPase pH: alters yeast V-ATPase proton transport. S. cerevisiae, pHLuorin cytosolic pH fluorescence. response, % at 10 µM. 350,000 tested, 0.37% active; in the data active = response mostly above about 7.3%, no sharp cut-off; inactive = mostly below about 5.4%; also: actives read high
ADAM17 inh: inhibitors of human ADAM17 | P78536 | 370,000 tested, 0.83% active | inhibition, % at 6.95 µM | recombinant ADAM17, EDANS/DABCYL FRET peptide cleavage;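 active = inhibition above the mean of compounds lying between control limits plus 3 SD, set per campaign, cut at about 8.5% in these data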;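 also: 0% = DMSO-only wells as the low control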
V-ATPase pH SP: modulates yeast V-ATPase proton transport; shares compounds with V-ATPase pH; S. cerevisiae pHLuorin cytosolic pH; response, % at 10 µM; 980 tested, 2% active; AID 602197; in the data active = response above about 24%;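 also: plate controls were vehicle wells for no effect and positive control wells for full effect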
An asterisk follows results filed as active; i = inactive; · = no result shown. Most compounds without a hit are left out; they make up all but 2.3% or so of the library.

SMILES	KLK7 zymogen act	ADAM10 inh	V-ATPase pH	ADAM17 inh	V-ATPase pH SP
O=C(CCC(=O)c1ccc(F)cc1)NCc1ccccc1C(F)(F)F	0.1	-2.4	3.4	-3.3	-0.9
C[C@H](CO)N1C[C@H](C)[C@H](CN(C)S(=O)(=O)c2cccs2)Oc2ncc(Br)cc2C1=O	0.3	2.2	·	-1.6	·
COCCN(Cc1ccccc1)C(=O)c1c(C)nn(-c2ccccc2)c1C	-0.1	8.4	9.2*	-4.9	-0.2
O=C(Nc1ccccc1C(F)(F)F)O[C@@H]1CC[C@@]23CCCN2C(=O)CCC[C@H]3C1	·	-2.8	·	-3.6	·
O=C(CCl)N1CCN(C(=O)C2COc3ccccc3O2)CC1 (stereo unspecified)	-0.9	-3.1	14.1*	-4.3	1.5
O=C(Nc1cccc2c1CCCC2)c1ccc(Cl)c([N+](=O)[O-])c1	0.6	0.5	-0.8	-0.8	·
CCCCC[C@H](C)N1C[C@H](COCc2ccccc2)Oc2cc(N3CC[C@@H](N(C)C)C3)ccc2S1(=O)=O	0.2	7.9	·	7.2	·
COCC(=O)Nc1ccc2c(c1)C(=O)N(C)[C@@H]1CC[C@@H](CC(=O)OC)O[C@H]1CO2	0.1	-0.8	·	-4.7	·
C=CCNC(=O)CN(c1ccc(F)cc1)S(=O)(=O)c1ccc(OC)cc1	0.0	-3.9	5.4	-2.6	·
COC(=O)c1cn(NC(=O)Cc2ccccc2Br)c(=O)c2ccccc12	-1.8	8.6	9.1*	-3.0	-2.7
N#C/C(C(N)=O)=C1/CCc2ccccc2N1	0.5	1.6	12.8*	-1.8	3.5
O=C(NC1CCCCC1)c1c(O)nc2sccn2c1=O	-0.4	-10.9	12.5*	-1.7	28.1*
CCOC(=O)C1=C(C)NC2=C(C(=O)CC(C)(C)C2)C1c1ccc(N(C)C)cc1 (stereo unspecified)	1.6	-20.1	2.4	-7.8	·
C[C@@H]1COc2cc(NCCO)ccc2S(=O)(=O)N1	0.0	4.1	·	0.5	·
CCOC(=O)C1CCCN(c2c(NCCCN3CCCC(C)C3)c(=O)c2=O)C1 (stereo unspecified)	-0.5	-4.2	12.6*	1.8	-0.6
O=S1(=O)CCSC[C@@H](CN2CCN(c3ccccc3)CC2)N1	-0.1	-4.7	·	-0.7	·
O=C(Nc1nc2ncccn2c1-c1ccc(C(F)(F)F)cc1)c1ccc(F)cc1	3.5	-176.1	·	-54.4	·
CCCC[C@H]1C2CC(OC(=O)NCc3ccc(Cl)cc3)C(C2)[C@H]2CCCCN21 (stereo partly specified)	0.0	3.5	·	-1.8	·
CC1Cc2ccccc2N1S(=O)(=O)c1cccc(C(=O)NCCCn2ccnc2)c1 (stereo unspecified)	0.6	1.2	10.1*	2.4	-0.7
CCC1Oc2ccccc2N(CC(=O)NCc2cccs2)C1=O (stereo unspecified)	-0.6	-3.6	11.9*	0.4	1.2
Cc1cc(C)nc(NC(=S)N2CCN(c3ccc(Cl)c(Cl)c3)CC2)c1	·	5.2	·	-3.2	·
COc1cc(CNCc2ccc(OC)c(OC)c2OC)cc(OC)c1	0.2	5.2	12.2*	2.2	-5.3
C[C@H](CO)N1C[C@H](C)[C@@H](CN(C)Cc2cccc3c2OCCCO3)OCc2cnnn2CCCC1=O	-0.4	-9.8	9.4*	-4.4	1.6
Cc1ccccc1N1C(=O)c2sc3nc4c(c(=O)n3c2C1=O)CCC4	·	·	0.7	·	·
O=C(CN(CC1CCCO1)C(=O)CNS(=O)(=O)c1ccc(Cl)cc1)NCCc1ccccc1 (stereo unspecified)	-0.7	15.7	23.4*	7.5	0.2
SMILES	KLK7 zymogen act	ADAM10 inh	V-ATPase pH	ADAM17 inh	V-ATPase pH SP
COC(=O)[C@]12CCCCC=C1N(Cc1ccccc1)C(=O)[C@H](CC(=O)NCc1cccc3ccccc13)C2	0.5	4.2	·	5.2	·
CC(C)NC(=O)c1cc(-c2cccs2)nc2ccccc12	2.2	i	0.5	-477.6	·
COC(=O)COc1ccc2c(c1)O/C(=C\c1cccc([N+](=O)[O-])c1)C2=O	0.0	-8.2	12.7*	-3.0	3.4
COCCOc1ccc(C(F)(F)F)cc1NC(=O)CN1C(=O)NC2(CCc3ccccc32)C1=O (stereo unspecified)	-0.2	2.8	3.1	-0.8	·
COc1ccc(OC)c(-n2c(SCC(=O)NCc3ccco3)nnc2-c2c[nH]c3ccccc23)c1	0.5	1.1	12.4*	1.4	-1.6
Cc1cc(C(=O)NN=Cc2cccc(O)c2)n[nH]1	0.8	-2.9	·	1.0	·
CC(=O)Nc1ccc(NC(=O)CSc2nnc(NC(=O)Cc3ccc(F)cc3)s2)cc1	-0.3	1.1	8.3*	2.6	2.0
C=CCN1[C@@H](CC(C)C)COc2cc(N3CCSCC3)ccc2S1(=O)=O	0.0	0.6	·	-2.2	·
CCc1ccc(C(C(=O)NC2CCCC2)N(C(=O)/C=C/C(=O)Nc2cc(C)on2)c2ccccc2C)cc1 (stereo unspecified)	-0.4	2.3	10.1*	1.6	1.9
COc1ccc(-c2cc(C(F)(F)F)nc(N3CCN(c4ccc(F)cc4)CC3)n2)cc1OC	0.3	4.5	0.4	-1.7	·
CC(O)(c1ccc(F)c(F)c1)c1nc(-c2cnc3ccccc3c2)cs1 (stereo unspecified)	0.4	-0.1	·	5.4	·
Cc1nnc(SCC(=O)N2CCCCCC2)n(N)c1=O	-0.4	1.5	8.0*	-0.3	-3.0
O=C(NC1CCC1)O[C@H]1CC[C@@]23CCCN2C(=O)CCC[C@H]3C1	·	5.7	·	-0.7	·
CC(C)c1ccc(NC(=O)/C(C#N)=C/c2ccncc2)cc1	0.5	-4.0	13.0*	-1.5	17.2
CN(C)CCCN(C(=O)c1ccc2c(c1)CCCC2)c1nc2ccc(F)cc2s1	-0.3	3.2	19.1*	-0.7	0.4
CN(C(=O)Nc1ccc(F)cc1)[C@H]1C[C@H]2c3[nH]c4ccccc4c3CCN2C(=O)[C@H]1CO	2.4	-158.0	0.5	-39.2	·
COc1ccc(CCCC(=O)N/N=C\c2cccs2)cc1	0.5	8.1	8.6*	3.0	-1.1
Cc1ccc(NS(=O)(=O)c2cccc(C(=O)N3CCCCCCC3)c2)cc1	-0.6	3.1	11.1*	-4.1	-0.8
Cc1ccc(NC2OC(C(O)CO)C(O)C2O)cc1[N+](=O)[O-] (stereo unspecified)	0.0	9.0	35.9*	-0.9	-4.0
CCOc1ncccc1C(=O)Nc1nc(C(C)(C)C)cs1	-0.9	1.7	9.4*	5.0	-0.2
COc1ccc(S[C@]2(C(=O)N3CCCC3)CC(=O)N(C(=O)c3ccccc3)[C@@H]2c2ccc(OC)cc2)cc1	1.0	5.5	·	5.8	·
COc1cc2c(cc1OC)CN(c1ccc(-c3ccccc3OC)nn1)CC2	·	·	-1.4	·	·
O=C(O)c1ccc(/C=N/N2CCN(C3c4ccccc4-c4ccccc43)CC2)cc1	0.0	-0.1	19.5*	-6.5	46.3*
O=C(CCSC1=NCCCN1)c1ccc(F)cc1	-0.5	-19.6	25.4	-8.2	45.2*
CCOC(=O)C1CCN(C(=O)COC(=O)/C=C/c2ccccc2)CC1	0.1	-10.3	9.4*	-4.9	-5.0
Cc1ccc(C(C(=O)NC(C)(C)C)N(CC2CCCO2)C(=O)c2csnn2)cc1 (stereo unspecified)	0.9	-2.4	-6.8	-1.3	·
Cc1cc(C)c(C#N)c(SCc2ccccc2C)n1	-0.5	-9.6	2.5	5.0	·
O=C(N/N=C/c1cccnc1)c1cc(-c2ccc(Cl)cc2)nc2ccccc12	-1.0	5.2	2.7	-4.9	·
COC(C(=O)Nc1c(F)cccc1F)c1ccccc1 (stereo unspecified)	-0.1	-4.8	10.3*	-2.9	-6.7
